Assay results from the supplement of paper PMC10515830.
Where a name gives a salt, the structure may show the parent alone.

test system: Danio rerio larvae (5 dpf); experiment: difference in habituation to acoustic stimuli vs DMSO (percentage points); higher = more habituation than DMSO; conditions: 10 µM; exposure time 6 h
Method in brief: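 Wild-type 5 dpf zebrafish larvae in 96-well plates were given 100 µL egg water containing library compound at 10 µM final for 6 h. After 3 h of exposure, plates at 28.5 ℃ were photographed every 6 s during a 3-h programme of moving lines and 100 ms, 400Hz tones. Z-LaP Tracker (a DeepLabCut model) quantified each behaviour, averaged over 48 larvae per compound. Values are the compound mean minus the DMSO-vehicle control, in percentage points.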

SMILES	difference in habituation to acoustic stimuli
CC(C)(C(=O)O)c1ccc(C(O)CCCN2CCC(C(O)(c3ccccc3)c3ccccc3)CC2)cc1 (stereo not drawn) [Fexofenadine (hydrochloride)]	0.612
CCCCC[C@H](O)/C=C/[C@@H]1[C@H]2C/C(=C/CCCC(=O)O)O[C@H]2C[C@H]1O [Prostaglandin I2 (sodium salt)]	1.5
O=P(O)(O)C(O)(Cn1ccnc1)P(=O)(O)O [Zoledronic Acid (hydrate)]	0.128
Cc1ccc(O)c([C@H](CCN(C(C)C)C(C)C)c2ccccc2)c1 [Tolterodine (tartrate)]	-5.38
O=C(O)C1(C(=O)O)CCC1.[NH2-].[NH2-].[Pt+2] [Carboplatin]	0.48
Nc1nc(NC2CC2)c2ncn([C@H]3C=C[C@@H](CO)C3)c2n1 [Abacavir (sulfate)]	-0.118
CC(=O)N(O)CCCCCNC(=O)CCC(=O)N(O)CCCCCNC(=O)CCC(=O)N(O)CCCCCN [Deferoxamine (mesylate)]	-2.2
CCNC(=O)[C@@H]1CCCN1C(=O)[C@H](CCCNC(=N)N)NC(=O)[C@H](CC(C)C)NC(=O)[C@@H](CC(C)C)NC(=O)[C@H](Cc1ccc(O)cc1)NC(=O)[C@H](CO)NC(=O)[C@H](Cc1c[nH]c2ccccc12)NC(=O)[C@H](Cc1c[nH]cn1)NC(=O)[C@@H]1CCC(=O)N1 [Leuprorelin (acetate)]	1.37
COc1cc2ncnc(Nc3ccc(F)c(Cl)c3)c2cc1NC(=O)/C=C/CN1CCCCC1	-0.587
COCCCC/C(=N\OCCN)c1ccc(C(F)(F)F)cc1 [Fluvoxamine (maleate)]	-3.73
CC(C)N(CCCCOCC(=O)NS(C)(=O)=O)c1cnc(-c2ccccc2)c(-c2ccccc2)n1	5.08
CC[C@H]1OC(=O)[C@H](C)[C@@H](O[C@H]2C[C@@](C)(OC)[C@@H](O)[C@H](C)O2)[C@H](C)[C@@H](O[C@@H]2O[C@H](C)C[C@H](N(C)C)[C@H]2O)[C@](C)(O)C[C@@H](C)C(=O)[C@H](C)[C@@H](O)[C@]1(C)O [Erythromycin]	-0.584
N[C@H](C(=O)O)[C@H](O)c1ccc(O)c(O)c1 [Droxidopa]	5.02
Oc1ncnc2[nH]ncc12 [Allopurinol]	0.54
Clc1ccc(CCC(Cn2ccnc2)Sc2c(Cl)cccc2Cl)cc1 (stereo not drawn) [Butoconazole (nitrate)]	-10.8
CNC(=C[N+](=O)[O-])NCCSCc1csc(CN(C)C)n1 [Nizatidine]	2.96
CC(=O)OCC(=O)[C@@]12N=C(C)O[C@@H]1C[C@H]1[C@@H]3CCC4=CC(=O)C=C[C@]4(C)[C@H]3[C@@H](O)C[C@@]12C [Deflazacort]	-1.6
Nc1ncnc2c1ncn2[C@@H]1O[C@H](CO)[C@@H](O)[C@H]1O [Adenosine]	-5.11
S=c1nc[nH]c2nc[nH]c12 [6-Mercaptopurine (hydrate)]	-0.245
Cn1nnc(-c2ccc(-c3ccc(N4C[C@H](COP(=O)(O)O)OC4=O)cc3F)cn2)n1 [Tedizolid Phosphate]	2.23
CC(=O)N(CC(O)CO)c1c(I)c(C(=O)NCC(O)CO)c(I)c(C(=O)NCC(O)CO)c1I (stereo not drawn) [Iohexol]	-1.14
O=C(O)CCc1nc(-c2ccccc2)c(-c2ccccc2)o1 [Oxaprozin]	-4.84
CC(C)(C)NC[C@H](O)COc1cccc2c1CCCC2=O [Levobunolol (hydrochloride)]	-1.95
C#C[C@]1(O)CC[C@H]2[C@@H]3CCc4cc(O)ccc4[C@H]3CC[C@@]21C [Ethynyl Estradiol]	-11
CCN(CC)CC(=O)Nc1c(C)cccc1C [Lidocaine]	-4.04
COc1cccc2c1C(=O)c1c(O)c3c(c(O)c1C2=O)C[C@@](O)(C(=O)CO)C[C@@H]3O[C@H]1C[C@H](N)[C@H](O)[C@H](C)O1 [Doxorubicin (hydrochloride)]	6.05
CCCN(CCC)S(=O)(=O)c1ccc(C(=O)O)cc1 [Probenecid]	3.84
CCNC(=O)CCC/C=C\C[C@@H]1[C@@H](/C=C/[C@@H](O)CCc2ccccc2)[C@H](O)C[C@@H]1O [17-phenyl trinor Prostaglandin F2α ethyl amide]	-0.264
